From PubChem BioAssay AID1159580 (chemical genetic matrix, 2015)
Values joined by “and” are separate entries in the source; they are usually repeats but may differ in a detail not shown here. Equal values may be shown once. Among all 5,500 compounds or so, about 2,000 (36%) were called active. About 18% were inconclusive and are not listed. Rule as the data show it: active = normalized growth mostly below about 0.91 (no sharp cut-off); inconclusive = no clear call, values can overlap the other calls; inactive = mostly above about 0.92. This is one part of the list.

Experiment: chemical genetic growth profiling, strain panel (AID 1159580);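 also: tested at 20 µM; growth read once vehicle control cultures reached saturation at 30 °C; 1 = growth at the plate median or of vehicle wells; lower values mean less growth of the strain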
Conditions: growth OD

Measured: normalized growth

COc1ccc(Cl)cc1C(=O)NCCc1ccc(S(=O)(=O)NC(=O)NC2CCCCC2)cc1
inactive: S. cerevisiae deletion strains, locus YJR075W, strain HOC1, hits give low values 0.98 and 0.984 | S. cerevisiae deletion strains, locus YKL009W, strain mrt4, hits give low values 1.02 | S. cerevisiae deletion strains, locus YKL068W, hits give low values 1.04 | S. cerevisiae deletion strains, locus YKL085W, strain MDH1 (second series), hits give low values 0.977 | S. cerevisiae deletion strains, locus YKL085W, strain MDH1, hits give low values 0.977 | S. cerevisiae deletion strains, locus YKL160W, strain elf1, hits give low values 1.01 | S. cerevisiae deletion strains, locus YKL190W, strain CNB1, hits give low values 0.945 | S. cerevisiae deletion strains, locus YKR001C, strain vps1, hits give low values 0.997 | S. cerevisiae deletion strains, locus YKR026C, strain gcn3, hits give low values 0.989 | S. cerevisiae deletion strains, locus YKR091W, strain srl3, hits give low values 0.993 | S. cerevisiae deletion strains, locus YLL001W, strain dnm1, hits give low values 1.01 | S. cerevisiae deletion strains, locus YLL026W, hits give low values 0.995 | S. cerevisiae deletion strains, locus YLL041C, strain sdh2, hits give low values 1 | S. cerevisiae deletion strains, locus YLR027C, strain aat2, hits give low values 1.01 | S. cerevisiae deletion strains, locus YLR039C, strain RIC1, hits give low values 0.963 | S. cerevisiae deletion strains, locus YLR058C, strain SHM2, hits give low values 0.972 | S. cerevisiae deletion strains, locus YLR102C, strain apc9, hits give low values 0.989 | S. cerevisiae deletion strains, locus YLR113W, strain HOG1, hits give low values 1.01 | S. cerevisiae deletion strains, locus YLR221C, strain rsa3, hits give low values 1 | S. cerevisiae deletion strains, locus YLR258W, strain gsy2, hits give low values 0.982 | S. cerevisiae deletion strains, locus YLR262C, strain YPT6 (second series), hits give low values 0.999 | S. cerevisiae deletion strains, locus YLR262C, strain YPT6, hits give low values 0.915 | S. cerevisiae deletion strains, locus YLR268W, strain sec22, hits give low values 0.966 | S. cerevisiae deletion strains, locus YLR320W, strain mms22, hits give low values 1 | S. cerevisiae deletion strains, locus YLR330W, strain CHS5, hits give low values 0.994 | S. cerevisiae deletion strains, locus YLR342W, strain FKS1 (second series), hits give low values 1.1 | S. cerevisiae deletion strains, locus YLR342W, strain FKS1, hits give low values 1.01 | S. cerevisiae deletion strains, locus YLR357W, strain rsc2, hits give low values 0.998 | S. cerevisiae deletion strains, locus YLR370C, strain arc18, hits give low values 0.998 | S. cerevisiae deletion strains, locus YLR371W, strain rom2, hits give low values 1.01 | S. cerevisiae deletion strains, locus YLR384C, strain iki3, hits give low values 1 | S. cerevisiae deletion strains, locus YLR418C, strain cdc73, hits give low values 0.944 | S. cerevisiae deletion strains, locus YML016C, strain PPZ1, hits give low values 0.987 | S. cerevisiae deletion strains, locus YML032C, strain rad52, hits give low values 1.02 | S. cerevisiae deletion strains, locus YML120C, strain ndi1, hits give low values 1.02 | S. cerevisiae deletion strains, locus YML124C, strain tub3, hits give low values 1 | S. cerevisiae deletion strains, locus YMR058W, strain fet3, hits give low values 0.999 | S. cerevisiae deletion strains, locus YMR078C, strain ctf18, hits give low values 0.998 | S. cerevisiae deletion strains, locus YMR125W, strain sto1, hits give low values 0.992 | S. cerevisiae deletion strains, locus YMR129W, hits give low values 1.01 | S. cerevisiae deletion strains, locus YMR205C, strain PFK2, hits give low values 1 | S. cerevisiae deletion strains, locus YMR223W, strain ubp8, hits give low values 1.05 | S. cerevisiae deletion strains, locus YMR231W, strain pep5, hits give low values 1.01 | S. cerevisiae deletion strains, locus YMR263W, strain SAP30, hits give low values 0.961 and 1 | S. cerevisiae deletion strains, locus YMR307W, strain GAS1, hits give low values 1.06 and 0.976 | S. cerevisiae deletion strains, locus YNL067W, strain RPL9B, hits give low values 0.951 | S. cerevisiae deletion strains, locus YNL071W, strain lat1, hits give low values 1.01 | S. cerevisiae deletion strains, locus YNL128W, strain TEP1, hits give low values 0.911 | S. cerevisiae deletion strains, locus YNL153C, strain GIM3, hits give low values 0.943 and 1.04 | S. cerevisiae deletion strains, locus YNL175C, strain NOP13, hits give low values 1 | S. cerevisiae deletion strains, locus YNL183C, strain NPR1, hits give low values 0.947 | S. cerevisiae deletion strains, locus YNL197C, strain WHI3, hits give low values 1.01 | S. cerevisiae deletion strains, locus YNL209W, strain ssb2, hits give low values 1.01 | S. cerevisiae deletion strains, locus YNL224C, strain SQS1, hits give low values 1.01 | S. cerevisiae deletion strains, locus YNL233W, strain BNI4, hits give low values 0.978 | S. cerevisiae deletion strains, locus YNL248C, strain rpa49, hits give low values 1.01 | S. cerevisiae deletion strains, locus YNL250W, strain rad50, hits give low values 0.969 | S. cerevisiae deletion strains, locus YNL271C, strain bni1, hits give low values 0.999 | S. cerevisiae deletion strains, locus YNL298W, strain CLA4, hits give low values 0.987 | S. cerevisiae deletion strains, locus YNL307C, strain MCK1, hits give low values 1.03 | S. cerevisiae deletion strains, locus YNL322C, strain KRE1 (second series), hits give low values 0.999 | S. cerevisiae deletion strains, locus YNL322C, strain KRE1, hits give low values 0.975 | S. cerevisiae deletion strains, locus YNR049C, strain mso1, hits give low values 1 | S. cerevisiae deletion strains, locus YNR052C, strain pop2, hits give low values 1 | S. cerevisiae deletion strains, locus YOL006C, strain TOP1, hits give low values 0.875 | S. cerevisiae deletion strains, locus YOL012C, strain htz1 1.15 | S. cerevisiae deletion strains, locus YOL147C, strain pex11, hits give low values 1 | S. cerevisiae deletion strains, locus YOR001W, strain rrp6, hits give low values 1.01 | S. cerevisiae deletion strains, locus YOR061W, strain CKA2, hits give low values 0.96 | S. cerevisiae deletion strains, locus YOR069W, strain VPS5, hits give low values 1 | S. cerevisiae deletion strains, locus YOR070C, strain gyp1, hits give low values 0.995 | S. cerevisiae deletion strains, locus YOR080W, strain dia2, hits give low values 0.987 | S. cerevisiae deletion strains, locus YOR083W, strain WHI5 (second series), hits give low values 1.07 | S. cerevisiae deletion strains, locus YOR083W, strain WHI5, hits give low values 1.01 | S. cerevisiae deletion strains, locus YOR106W, strain vam3, hits give low values 1.01 | S. cerevisiae deletion strains, locus YOR136W, strain idh2, hits give low values 0.996 | S. cerevisiae deletion strains, locus YOR144C, strain elg1, hits give low values 0.999 | S. cerevisiae deletion strains, locus YOR184W, strain ser1, hits give low values 1.06 | S. cerevisiae deletion strains, locus YOR231W, strain MKK1, hits give low values 0.994 | S. cerevisiae deletion strains, locus YOR265W, strain rbl2, hits give low values 1 | S. cerevisiae deletion strains, locus YOR270C, strain vph1, hits give low values 0.998 | S. cerevisiae deletion strains, locus YOR290C, strain snf2, hits give low values 0.938 | S. cerevisiae deletion strains, locus YOR316C, strain cot1, hits give low values 0.994 | S. cerevisiae deletion strains, locus YPL051W, strain arl3, hits give low values 1.01 | S. cerevisiae deletion strains, locus YPL055C, strain LGE1, hits give low values 0.877 | S. cerevisiae deletion strains, locus YPL078C, strain atp4, hits give low values 1.01 | S. cerevisiae deletion strains, locus YPL106C, strain sse1, hits give low values 1.02 | S. cerevisiae deletion strains, locus YPL240C, strain hsp82, hits give low values 1 | S. cerevisiae deletion strains, locus YPL241C, strain CIN2, hits give low values 0.972 and 1.01 | S. cerevisiae deletion strains, locus YPL256C, strain CLN2, hits give low values 1.01 | S. cerevisiae deletion strains, locus YPR119W, strain clb2, hits give low values 0.986 | S. cerevisiae deletion strains, locus YPR141C, strain kar3, hits give low values 0.976 | S. cerevisiae deletion strains, locus YPR163C, strain tif3, hits give low values 1 | S. cerevisiae deletion strains, locus YPR167C, strain met16, hits give low values 0.993 | S. cerevisiae deletion strains, strain wtn01, hits give low values 0.98 | S. cerevisiae strains, strain wild type, hits give low values 0.97
